Screen size: about 340,000 compounds; about 3,300 (0.97%) were called active. This is one part of a sample in which actives are shown more often than they occur. Unmarked numbers belong to inactive results.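 How the source made its calls: active means maximum activity change below -70%; inconclusive means maximum activity change from -70% to -50%; inactive means maximum activity change above -50%.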
On the % scale 0 is the no-effect control and ±100 the full control effect.

The assay concerns Potassium voltage-gated channel subfamily H member 2, brain isoform KCNH2 3.1 (human). Put plainly: qHTS for Inhibitors of KCHN2 3.1: Mutant qHTS. Conditions: U2OS KCNH2 3.1, thallium flux FluxOr; hits give low values. The gist of the method:
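Steps: virus added to U2OS suspension (4 h, RT, dark); medium with 10% FBS added, cells plated, 37 C overnight; FluxOr/Red40 loading buffer 45 min RT; stimulation buffer, 2 min kinetic read; rate constant normalized.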
On to `Cc1ccc(NC(=O)COC(=O)CN2CCSC2=O)cc1F`, for which the activity change is -8.22%.

For `COc1cc(C(=O)N2CCN(C/C=C/c3ccccc3)CC2)cc(OC)c1C`, the activity change was -2.35%.

Take `C[C@@H]1CN([C@H](C)CO)C(=O)CCCn2nncc2CO[C@@H]1CN(C)S(=O)(=O)c1cccc(C#N)c1`: the activity change was -103% (active).

Regarding `O=C(CCN1C(=O)c2ccccc2C1=O)Nc1cccc(F)c1`, the activity change was 3.35%.

Turning to `COCCn1c(SCC(=O)Nc2ccc(F)cc2F)nc2c(c1=O)SCC2`, the activity change is -5.38%.

For `O=C(NCCN1CCOCC1)c1cccc(S(=O)(=O)Nc2ccc(F)cc2)c1`, the activity change was -9.37%.

Take `CN(c1ccccc1)S(=O)(=O)c1ccc(C(=O)NCc2cccnc2)cc1`: the activity change is -7.84%.

In the case of `CCN(CC)C(=O)C1=C(C)N(Cc2ccc(OC)cc2)C(=O)C(CC(=O)NCc2ccco2)C1` (configuration not stated), the activity change is 22.6%.

On to `Cn1c(SCC(=O)Nc2cccc(NC(=O)c3cccs3)c2)nnc1-c1ccncc1`, for which the activity change was -4.66%.

Take `CCOc1ccc(NC(=O)N2CCN(CC)CC2)cc1`: the activity change was 10.1%.

On to `C[C@@H]1CN([C@@H](C)CO)C(=O)c2cc(NS(C)(=O)=O)ccc2O[C@@H](C)CCCCO[C@H]1CN(C)C(=O)Nc1ccc2c(c1)OCO2`, for which the activity change was 11.4%.

For the compound `CN(Cc1ccccc1)C(=O)CCC1CCN(C(=O)c2ccco2)CC1`, the activity change was -7.93%.

For `COc1ccc(C(=O)NC2CC2)cc1OC1CCN(Cc2ccc(SC)cc2)CC1`, the activity change was -111% (active).

Take `O=C(NC1CCN(Cc2ccccc2)CC1)c1cc(Br)c(Br)[nH]1`: the activity change is 0.925%.

On to `COC(=O)c1ccc(CN2CCN(CCCc3ccccc3)C(CCO)C2)cc1` (configuration not stated), for which the activity change is -48.5%.

For the compound `O=C(Cc1cccs1)Nc1nnc(C2CC2)s1`, the activity change was -217% (active).

Regarding `Cc1noc(/C=C/c2ccco2)c1S(=O)(=O)N1CCC(C(=O)N2CCc3ccccc32)CC1`, the activity change is -11.8%.

`Cc1ccc(S(=O)(=O)N2C[C@]3(O)C[C@@H]4C(=O)N(c5ccccc5)C(=O)[C@@H]4C[C@]3(OC(=O)NC3CC3)C2)cc1`: the activity change was -5.83%.

On to `O=C(Nc1ccc(N2CCCCC2)cc1)c1cc(S(=O)(=O)N2CCOCC2)ccc1F`, for which the activity change is -0.576%.

In the case of `Cc1ccc(OCC(=O)Nc2ccccc2C(=O)NC2CC2)cc1`, the activity change is 21%.

As to `O=C(C1CCN(C2CCN(Cc3cccc4c3OCO4)CC2)CC1)N1CCOCC1`, the activity change is 1.54%.

For `CC1CN(C(=S)Nc2cccc(F)c2)CC(C)O1` (configuration not stated), the activity change was 6.1%.

On to `COc1ccc(S(=O)(=O)N2CCC(C(=O)NCCC(=O)Nc3ccccc3OC)CC2)cc1`, for which the activity change was 7.34%.

For `C[C@@H]1CN([C@H](C)CO)C(=O)c2cc(-c3ccc(F)cc3)cnc2O[C@H]1CN(C)C(=O)c1ccc(F)cc1`, the activity change was -4.52%.

Take `Cc1nn(-c2ccccc2)c2c1C(=O)NC(=O)C(C)(C)C2`: the activity change is -21.5%.

For the compound `O=C(CN1CCN(C(=O)c2cccc(F)c2)CC1)Nc1ccccc1F`, the activity change was -0.253%.

As for `O=C(c1cc2cc(F)ccc2[nH]1)N1CCN(c2ccc(F)cc2)CC1`, the activity change is -39.9%.

For `Cc1ccc(-n2c(SCC(=O)Nc3ccc4c(c3)OCO4)nnc2-c2ccoc2C)cc1`, the activity change is -79.7% (active).

For the compound `CCOC(=O)CSc1nc2c(c(=O)n(Cc3ccccc3Cl)c(=O)n2C)n1C`, the activity change was -10.8%.

For `C=CCNC(=O)/C(=C\c1cccc([N+](=O)[O-])c1)NC(=O)c1ccccc1`, the activity change was -8.85%.

Take `CCOC(=O)c1c(S(=O)(=O)Nc2cccc(Cl)c2)c(C)n(C)c1C`: the activity change is -89.7% (active).

For the compound `COc1ccccc1NC(=O)C(CC(=O)O)Cc1cc(C)cc(C)c1` (configuration not stated), the activity change was 12.9%.

Regarding `COc1ccc(OC)c(NC(=O)C2CCCN2S(=O)(=O)c2ccc3c(c2)CC(C)N3C(C)=O)c1` (configuration not stated), the activity change was 12.8%.

As for `O=C(CN1CCN(C/C=C/c2ccccc2)CC1)Nc1ccc(F)cc1F`, the activity change is -107% (active).

Consider `CC(=O)Nc1ccc2c3c(ccc([N+](=O)[O-])c13)CC2`, for which the activity change is -19%.

Consider `Cc1ccccc1NC(=O)Cc1nc(COC(=O)CNC(=O)c2ccc(Cl)cc2Cl)cs1`, for which the activity change was -9.74%.

Regarding `CCN(C(=O)COC(=O)Cc1c(F)cccc1Cl)c1c(N)n(Cc2ccccc2)c(=O)[nH]c1=O`, the activity change was -102% (active).

With `CCCCCCNC(=O)O[C@]12C[C@@H](C(=O)OC)[C@@H](C(=O)OC)C[C@@]1(O)CN(S(=O)(=O)c1ccc(C)cc1)C2`, the activity change is -9.12%.

In the case of `COc1cccc(C(=O)N2CCCC(CCC(=O)NCc3ccc(F)c(F)c3)C2)c1` (configuration not stated), the activity change was -33.7%.

Regarding `C[C@H](CO)N1C[C@H](C)[C@@H](CN(C)S(=O)(=O)c2ccc(F)cc2)OCc2cnnn2CCCC1=O`, the activity change was -2.94%.

For `COc1ccc(CN2C(=O)C(CC(=O)NCc3cccc4ccccc34)CC(C(=O)N3CCOCC3)=C2C)cc1` (configuration not stated), the activity change was 6.14%.

`O=S(=O)(c1cccs1)N1CCc2ccccc2C1`: the activity change is 6.27%.

In the case of `O=C(N/C(=C\c1ccc([N+](=O)[O-])cc1)C(=O)N1CCOCC1)c1cccc(Br)c1`, the activity change is -83.4% (active).

For `Cc1c(CN2CCC(n3nccc3NC(=O)CCc3ccccc3)CC2)cnn1C`, the activity change is 6.8%.

With `CCn1c(CNS(=O)(=O)c2ccc(Cl)cc2)n[nH]c1=S`, the activity change is -7.51%.

As to `O=C(Nc1ccc(C(=O)O)cc1)/C(=C/c1ccc([N+](=O)[O-])cc1)NC(=O)c1ccccc1`, the activity change is 0.484%.

Take `COCCNC(=O)c1ccc(N2CCC3(CC2)OCCO3)c([N+](=O)[O-])c1`: the activity change was 1.85%.

With `C[C@@H]1CCCCO[C@H](CN(C)Cc2ccccc2)[C@@H](C)CN([C@H](C)CO)C(=O)c2cc(NS(=O)(=O)c3ccc(Cl)cc3)ccc2O1`, the activity change is -12%.

In the case of `c1ccc2c(c1)nnn2-c1ccncc1`, the activity change was 1.83%.

Turning to `CSc1ncnc2c1ncn2CCCNCC1CCCCC1`, the activity change was -15.7%.

Regarding `COc1ccc(C(=O)C2CCCN(Cc3cccn3-c3ccccn3)C2)c(C)c1` (configuration not stated), the activity change is -108% (active).

As to `COC(=O)[C@@H](Cc1ccccc1)NC(=O)NCCc1ccccc1`, the activity change was -9.89%.

`Cc1ccc(-n2c(SCC(=O)NCCC3=CCCCC3)nc3n[nH]c(C)c3c2=N)cc1Cl`: the activity change is -4.71%.

Consider `c1ccc(Cn2nnc3c(NCC4CC4)ncnc32)cc1`, for which the activity change was -1.53%.

On to `O=C(CN1CCCCCC1)Nc1ccc(Cl)cc1F`, for which the activity change was 7.99%.

As for `C#Cc1cc(N2CCN(C(=O)c3ccoc3)CC2)n2nc(-c3cccc(Cl)c3)cc2n1`, the activity change is 2.49%.

As to `Cc1cc(N/N=C/c2ccccc2F)c2ccccc2n1`, the activity change is -142% (active).

Consider `COc1ccc(S(=O)(=O)NCC(c2ccc(C)cc2)N2CCN(C)CC2)cc1OC` (configuration not stated), for which the activity change is -2.06%.

In the case of `O=C(CCCN1CCc2[nH]c3ccc(F)cc3c2C1)c1ccc(F)cc1`, the activity change was -92% (active).

With `CN(CCN1CCOCC1)Cc1nc(-c2ccc3c(c2)OCO3)no1`, the activity change was 3.94%.

As to `Cc1cc(=O)c2ccc(NC(=O)c3ccccc3)cc2[nH]1`, the activity change was 3.07%.

Regarding `Cc1ccc([C@H]2N[C@]3(CCCN(CC4CCCCC4)C3=O)[C@H]3C(=O)N(Cc4ccccc4)C(=O)[C@@H]23)cc1`, the activity change was -5.04%.

For the compound `COc1cccc(CNC(=O)CCC2CCCN(Cc3ccc(OC(F)F)cc3)C2)c1` (configuration not stated), the activity change is -93.7% (active).

For the compound `COc1cccc(NC(=S)N(CCc2c(C)[nH]c3ccccc23)Cc2ccco2)c1`, the activity change is -11%.

Regarding `COC(=O)[C@H](Cc1ccccc1)NC(=O)N1CC(C)OC(C)C1` (some centres not stated), the activity change was -5.69%.

In the case of `COc1ccc(-c2ccc(CN3C(CC(C)C)C(=O)N(Cc4cn(CC5CCCCC5)nn4)CCS3(=O)=O)cc2)cn1` (configuration not stated), the activity change was -18%.

Regarding `CCCn1c(N)c(C(=O)CSc2nnc(Cc3cccs3)n2C2CC2)c(=O)[nH]c1=O`, the activity change is 7.67%.

In the case of `Cc1cccc(-n2cc(CN3CCN(C(=O)c4ncn[nH]4)CC3)c(-c3cccc(F)c3)n2)c1`, the activity change was 0.932%.

Regarding `COc1ccc(CC(=O)Nc2c(C(N)=O)oc3ccccc23)cc1`, the activity change was -8.15%.

Turning to `C[C@H](CO)N1C[C@H](C)[C@@H](CN(C)Cc2ccc3c(c2)OCO3)OCc2cnnn2CCCC1=O`, the activity change was -0.449%.

As to `CCOC(=O)C(C(=O)c1ccccc1)C(c1ccccc1)c1nccc2ccccc12` (configuration not stated), the activity change is -15.2%.

For the compound `Cc1ccc(S(=O)(=O)N2C[C@H]3C(=O)C[C@@H](c4cccc5ccccc45)N(S(=O)(=O)c4ccc(C)cc4)[C@H]3C[C@H]2c2ccc(Cl)cc2)cc1`, the activity change is 5.42%.

With `CCC1CCC2(CC1)NC(=O)N(CC(=O)Nc1ccc(OC)cc1)C2=O` (configuration not stated), the activity change was 10.2%.

For the compound `Cc1ccc(C(=O)N/C(=C/C=C/c2ccccc2)C(=O)NCc2ccco2)cc1`, the activity change is -38.2%.

`COc1ccc(-n2cc(CNC3CCOCC3)c(-c3cccc(F)c3)n2)cc1`: the activity change was -75% (active).

Consider `CC1C(=O)N(Cc2cn(CC3CCCCC3)nn2)CCS(=O)(=O)N1Cc1ccc(-c2cccc(N(C)C)c2)cc1` (configuration not stated), for which the activity change is -6.27%.

`O[C@H]1C[C@H](c2ccc(Cl)cc2)N(Cc2cccs2)C[C@@H]1n1cc(C2CC2)nn1`: the activity change is 8.43%.

Consider `COc1ccccc1NC(=O)CCN1CCN(c2ccc(Cl)cc2)CC1`, for which the activity change is -5.85%.

For `CC1(C)Cc2cccc(OCC(=O)N3CCN(c4ccc([N+](=O)[O-])cc4)CC3)c2O1`, the activity change is -91.8% (active).

On to `Cc1ccc(C(=O)N[C@H](C(=O)N2CCN(c3ncccn3)CC2)C(C)C)cc1`, for which the activity change was 5.87%.

As to `CC(C)Oc1ccc(CCc2nnc(SCC(=O)O)n2-c2ccccc2)cc1`, the activity change was -77.9% (active).

Take `COc1ccc(C(=O)C2CCCN(S(=O)(=O)c3cccc(C)c3)C2)c(C)c1` (configuration not stated): the activity change was -2.34%.

`Cc1ccc(OCc2n[nH]c(=S)n2-c2ccccc2)cc1`: the activity change was -4.15%.

For the compound `COc1cccc(NC(=O)CN(C)C(=O)c2cc(Cl)nc3ccccc23)c1`, the activity change is 14.5%.

In the case of `CCCNC(=O)c1ccc(N2CCC3(CC2)CC(c2cccc(Br)c2)=NO3)c(NC(=O)c2ccco2)c1`, the activity change is -83.4% (active).

Regarding `Cc1cc2cc3n(c2nn1)N=C(Cl)CC3`, the activity change is -0.335%.

For the compound `O=[N+]([O-])c1ccc(N2CCN(CC(O)COc3ccccc3)CC2)cc1` (configuration not stated), the activity change is -90.3% (active).

For the origin of these results see PubChem BioAssay AID720553 (National Center for Advancing Translational Sciences (NCATS), 2013).
